Screen size: about 320,000 compounds; about 9,100 (2.8%) were called active. Roughly 3% stayed inconclusive and do not appear here. Shown is part of a subset that was picked to be rich in actives. A number with no mark means an inactive call. Calls follow the shape of the dose curve; as a rule, active = well fitted activation curve with a large enough effect; inconclusive = small, poorly fitted or top-dose-only effect; inactive = no such curve, though single readings can be large or run the other way.
Test: qHTS Assay for Rab9 Promoter Activators; also: nearly all actives have a fitted effect of over 60% in size; as to activation, negative = inhibition: % of control where 0% means no effect
Details: Huh7 Rab9 promoter-luciferase reporter, luminescence, 24 h; series mostly up to 9.22 µM; activation, negative = inhibition: at the top concentration
Excerpt: NIH Chemical Genomics Center [NCGC] NIH Molecular Libraries Probe Production centers Network [MLPCN] MLPCN Grant: MH089537-01 Assay Submitter (PI): Yiannis A. Ioannou NCGC Assay Overview: Niemann Pick Type C (NPC) is a rare neurodegenerative lipidosis that is characterized by lipid storage in the endosomal/lysosomal system. Treatment modalities for this devastating disease are currently non-existent due to the severe obstacles associated with accessing the central nervous system with proteins or genes (Ioannou, 2000). We have developed a new paradigm, termed "Orphan Receptor Bypass Therapy" (ORByT), to address these disorders. This paradigm posits the existence of endogenous "suppressor" proteins whose expression can dramatically improve LSD pathogenesis. The goal is the identification/discovery of small chemical compounds that can modulate the expression of these proteins and provide a new treatment modality for these devastating disorders. One such protein whose overexpression reverses aspects of the NPC phenotype is Rab9. We have developed and optimized a cell based luciferase reporter assay in 1536 well format for the identification of up-regulators of the Rab9 promoter.
The Rab9 promoter is cloned in front of the luciferase reporter gene, therefore […] promoter activation results in luciferase expression. Frozen stock of the Rab9 promoter transfected Huh7 cells were obtained from the laboratory of Dr. Yiannis Ioannou (The Mount Sinai School of Medicine, New York, NY). Cells were propagated and maintained at NCGC in medium containing RPMI-1640 supplemented with 10% FBS, 2mM L-glutamine, and 50ug/ml penicillin/streptomycin. Cells were harvested in and plated for assays in OP-MEM I reduced-serum medium supplemented with 10% FBS. The Amplite luciferase reporter gene assay kit was purchased from ABD Bioquest and prepared/stored according to manufacturers recommendations. qHTS Assay Setup: 1.Dispensed 5ul of Huh7 cells stably expressing Rab9-luciferase at a density of 1500 cells per well 1536-well plates. 2.Incubate cells at 37C, 5% CO2, and 95% humidity for 2 hours. 3.Transferred 23nl per well of compound in DMSO solution. 4.Incubated at 37C, 5% CO2, and 95% humidity for 24 hours. 5.Dispensed 3ul per well of Amplite reagent(ABD Bioquest) per well. 6.Incubate at ambient for 10 minutes. 7.Read using the luminescence protocol on the ViewLux plate reader (Perkin Elmer).
Potency is read from the fitted curve at half-maximal effect.

Row | Compound | activation, negative = inhibition | Potency
1 | Cc1ccc(-c2nc(COC(=O)c3c(C)noc3C)cs2)cc1 |  | 3550 nM (active)
2 | CCOC(=O)c1c(NC(=S)NC(=O)/C=C/c2cccs2)sc(C)c1C | 2.48% (inactive) | 
3 | O=C(Nc1ccc(Cl)cc1)/C(=C1\CCCN1)[N+](=O)[O-] |  | 2820 nM (active)
4 | COc1cc2c(cc1OC)CC1(CCCCC1)N=C2 | -4.73% (inactive) | 
5 | CC(=O)NC(=S)Nc1ccc(NC(=O)c2cccnc2)cc1 | -0.126% (inactive) | 
6 | S=C(NCc1cccnc1)Nc1ccc(Cl)cc1Cl | 2% (inactive) | 
7 | O=C(c1cc(-c2ccc(O)cc2)on1)N1CCOCC1 |  | 1120 nM (active)
8 | CC1CN/C(=C\C(=O)c2ccc(Br)cc2)C(=O)N1 (centres undefined) |  | 501 nM (active)
9 | CN(C)/C=C(/C(=O)c1ccc(Cl)c(Cl)c1)c1nnnn1-c1ccccc1 | -1.69% (inactive) | 
10 | CCOC(=O)c1c(C)[nH]c(C(=O)NCCN2CCOCC2)c1C | -1.3% (inactive) | 
11 | CC(=O)Nc1ccc(S(=O)(=O)Nc2cccc(NC(=O)C(C)(C)C)c2)cc1 | -4.58% (inactive) | 
12 | CCCCSc1nc2ccccc2[nH]1 |  | 2000 nM (active)
13 | COc1ccccc1-n1ccnc1SCC(=O)NC(C)(C)C | -2.9% (inactive) | 
14 | O=C(Nc1ccccc1F)c1ccc(S(=O)(=O)N2CCCCCC2)cc1 | 24.5% (inactive) | 
15 | O=C(CCNS(=O)(=O)c1ccccc1)NCCCc1ccccc1 | 2.02% (inactive) | 
16 | Cc1cccc(C)c1NC(=O)CNC(=O)c1ccc2c(c1)OCCO2 | 1.78% (inactive) | 
17 | Cc1ccc(Cn2ccc(NC(=O)C3C4CCC(C4)C3C(=O)O)n2)cc1 (centres undefined) | -0.0059% (inactive) | 
18 | Cc1cc(C)n2nc(C(=O)OCC(=O)N(C)CC(=O)Nc3ccc(F)cc3)nc2n1 | -4.64% (inactive) | 
19 | COc1ccc(Cc2nnc(NC(=O)c3ccc(OC)cc3OC)s2)cc1 | 28.2% (inactive) | 
20 | CS(=O)(=O)Nc1ccccc1C(=O)OCC(=O)NC1CC1 | -1.03% (inactive) | 
21 | COc1ccc(-c2cc(C(=O)NCCCN3CCOCC3)no2)cc1 | -0.694% (inactive) | 
22 | COc1ccccc1NC(=O)COC(=O)COc1ccccc1F | -7.1% (inactive) | 
23 | O=C(/C=C/c1ccco1)Nc1ccc(Oc2ccccc2)cc1 |  | 3980 nM (active)
24 | CN(Cc1ccc(F)cc1)C(=O)COc1ccc2ccccc2c1 | 0.291% (inactive) | 
25 | COC(=O)c1cc(-c2cccs2)nc2ccccc12 | -3.27% [at 1.84 µM] | 
26 | NC(=O)Cc1ccc2sc(-c3ccccc3)nc2c1 |  | 3550 nM (active)
27 | Cc1cccc(-c2nc3ccc(C(=O)NCCN4CCN(C)CC4)cc3nc2-c2cccc(C)c2)c1 | 2.86% (inactive) | 

Row | Compound | activation, negative = inhibition | Potency
28 | O=C(OCc1nnc(-c2ccccc2)o1)c1ccc2c(c1)C(=O)N(CCc1ccccc1)C2=O | -10.1% (inactive) | 
29 | COc1ccc(OCC(=O)Nc2nnc(-c3ccco3)s2)cc1 | -2.66% (inactive) | 
30 | CN(C)S(=O)(=O)c1cccc(NC(=O)COc2ccc3ccccc3c2)c1 | -0.974% (inactive) | 
31 | COc1ccc(C(=O)NCc2ccc(C)cc2)cc1S(=O)(=O)N1CCCC1 | 13% (inactive) | 
32 | CCOc1ccc(NC(=O)c2cccc3c2C(=O)N(CC2CCCO2)C3)cc1 (centres undefined) | 13.7% (inactive) | 
33 | CC(C)C(=O)Nc1ccc(C(=O)NNC(=O)c2cccs2)cc1 | 5.99% (inactive) | 
34 | CS(=O)(=O)N1CCN(C(=O)Cc2ccccc2)CC1 | 2.51% (inactive) | 
35 | CCOc1ccc2oc(C(=O)N(CC)CC(=O)Nc3ccc(NC(C)=O)cc3)c(C)c2c1 | -1.55% (inactive) | 
36 | CCn1c(=O)c(=O)n(CC)c2cc(N3CCCCC3)c(NC(=O)c3ccc(Cl)cc3)cc21 | -3.75% (inactive) | 
37 | CC(=O)Nc1ccc(S(=O)(=O)N(C)c2nc3ccccc3nc2Cl)cc1 | -2.81% (inactive) | 
38 | Cc1cc(C)c2nc(SCC(=O)N(C)C3CCS(=O)(=O)C3)cc(C)c2c1 (centres undefined) | -3.36% (inactive) | 
39 | CC(=O)Nc1ccc(NC(=O)CSc2nnnn2C2CCCCC2)cc1 | -1.4% (inactive) | 
40 | Cc1cccc(-c2nc(Nc3ccc(O)cc3)c3ccccc3n2)c1 | 0.0923% (inactive) | 
41 | O=C(CSc1nnnn1C1CCCC1)N1CCCCC1 |  | 3160 nM (active)
42 | Cc1ccc(/C=C/C(=O)OCC(=O)NCc2ccc(Cl)cc2)o1 | -9.12% (inactive) | 
43 | O=C(NCCc1ccccc1)c1ccc2c(c1)N(Cc1ccccc1)CCS2 | -2.68% (inactive) | 
44 | Cc1cccc(NC(=O)Nc2cccc(Oc3c(F)c(F)c(F)c(F)c3F)c2)c1 | -10.1% (inactive) | 
45 | Cc1ccc(Nc2nc(N)nc(CSc3nnc(C)s3)n2)cc1 |  | 4470 nM (active)
46 | COc1ccc(NC(=O)CC2COc3ccccc3O2)c(OC)c1 (centres undefined) | 5.83% (inactive) | 
47 | COc1ccc(CN2CCN(C(=O)c3cc(C4CC4)nn3-c3ccccc3)CC2)cc1F | 15.7% (inactive) | 
48 | CC(C(=O)N(C)CC(=O)Nc1ccccc1C(F)(F)F)N1C(=O)c2ccccc2C1=O (centres undefined) | 0.587% (inactive) | 
49 | CC1CCCCC12NC(=O)N(CC(=O)OCC(=O)NCc1ccc(F)cc1)C2=O (centres undefined) | -4.59% (inactive) | 
50 | O=C(CNS(=O)(=O)c1ccc2c(c1)OCCCO2)N1CCN(c2ccc(F)cc2)CC1 | -6.68% (inactive) | 
51 | CCN(CC(=O)Nc1ccccc1C(=O)NC1CC1)Cc1cccs1 | 3.29% (inactive) | 
52 | O=C(NC1=NCCS1)c1ccc(Cl)s1 |  | 3980 nM (active)
53 | C=C(C)C1CC=C(C)/C(=N\NC(=O)CNc2ccccc2OC)C1 (centres undefined) | 18.6% (inactive) | 
54 | Cc1ccc2nc(-c3ccc(SCC(=O)Nc4cc(C)on4)nc3)[nH]c2c1 |  | 3980 nM (active)

From PubChem BioAssay AID485297 (National Center for Advancing Translational Sciences (NCATS), 2010)
